High-throughput results as filed in PubChem BioAssay.
BL2 CD40 inh: inhibitors of CD40-induced NF-kB signaling, primary screen, BL2 cells, luciferase reporter, single point | actives 0.94% (n = 83,000) | inhibition, % at 10 µM | AID 1053188, 2014 | CD40L-induced, 4 h;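 active = mean inhibition of at least 50% with a set share of replicates also reaching that level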;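 also: 0% = neutral control wells and 100% = IKK inhibitor VII at 50 µM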
Numbers without * were called inactive; [ ] = remark or other dose. Shown is part of a subset that was picked to be rich in hits.

SMILES | BL2 CD40 inh
Fc1ccc(CN2CC3NC(C2)C3c2ccc(Br)cc2)cc1 (stereo not given) | 3.6
CC=Cc1ccc2n(c1=O)C[C@@H]1[C@@H](CO)[C@H](C(=O)OC)[C@H]2N1S(=O)(=O)c1ccccc1C (mixture of isomers) | -0.2[25 µM]
COc1ccc(OC(=O)N(C)C[C@@H]2OCc3ccccc3-c3c(n(C)c4ccccc34)C(=O)N([C@@H](C)CO)C[C@H]2C)cc1 | 38.4
CN1[C@@H]2CN(CC3CC3)C[C@H]1C2c1ccc(Br)cc1 (stereo not given in full) | -14.0
NC(N)=N/N=C/c1cn(-c2ccccc2)nc1-c1cccs1 | 86.5*
COC(=O)[C@@H]1[C@@H](CO)[C@@H]2Cn3c(ccc(/C=C/c4ccccc4)c3=O)[C@H]1N2CC1CCCC1 | 16.3[25 µM]
COC(=O)[C@H]1[C@H](CO)[C@H]2Cn3c(ccc(-c4ccccc4F)c3=O)[C@@H]1N2C(C)=O | 1.0[25 µM]
